# Measurements taken from PubChem BioAssay.
# The source made the active and inactive calls.
# What was measured:
# [1] = small molecules captured by biotinylated probe aFSTL3 – biochemical, small-molecule microarray, fluorescence 635/667, stem cell growth factor project, primary screen (AID 1064); settings: higher = more signal;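 further: measures binding of the biotinylated anti-FSTL3 antibody to printed compounds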
# [2] = binders from COS7 lysate, DM2A8 probe, primary screen, torsin A project, cell lysate, small-molecule microarray, fluorescence 635/667 (AID 1065); settings: higher = more signal, COS7 lysate expressing mutant human TOR1A
# [3] = small molecules captured by biotinylated probe aFGF2 – biochemical, small-molecule microarray, fluorescence 635/667, stem cell growth factor project, primary screen (AID 1067); settings: higher = more signal;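 further: measures binding of biotinylated aFGF2 protein to printed compounds on slides; z-score merges feature fluorescence and signal-to-noise across triplicate slides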
# [4] = small molecules captured by biotinylated probe aFGF10 – biochemical, small-molecule microarray, fluorescence 635/667, stem cell growth factor project, primary screen (AID 1071); settings: higher = more signal;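 further: score merges 667 nm spot intensity and signal to noise from triplicate slides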
# [5] = molecular target: Neurogenic locus notch homolog protein 2 (Homo sapiens) (UniProt Q04721); test: small molecules binding Notch2 protein – biochemical, small-molecule microarray, 635 nm fluorescence, stem cell growth factors, primary screen (AID 1073); settings: higher = more signal
# [6] = molecular target: Pro-neuregulin-1, membrane-bound isoform (Homo sapiens) (UniProt Q02297); test: small molecules binding neuregulin-1 protein – biochemical, small-molecule microarray, fluorescence 635/667, psychiatric disease protein project, primary screen (AID 1075); settings: NRG1 binding, 635 nm fluorescence, higher = more signal;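 further: score combines 667 nm spot fluorescence with signal to noise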
# [7] = tested on: Neuregulin-1 EGF-like domain; test: small molecules binding NRG1 EGF domain – biochemical, small-molecule microarray, 635 nm fluorescence, primary screen (AID 1081); settings: higher = more signal;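 further: binding of the protein to compounds printed on small-molecule microarray slides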
# [8] = FRG1 expression reporter modulators in myotubes – cell-based, C2C12 myotubes, firefly/Renilla luciferase, luminescence, FRG1 inhibition for FSHD, primary screen (AID 1084); settings: FRG1 promoter luciferase, higher = more signal, called active from +8 up or from −8 down
# [9] = small molecules captured by biotinylated probe aFST – biochemical, small-molecule microarray, fluorescence 635/667, stem cell growth factor project, primary screen (AID 1086); settings: higher = more signal;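 further: score merges 667 nm fluorescence with signal-to-noise of each printed compound spot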
# [10] = binders of probe aHhip on microarray, primary screen, stem cell growth factor project, biochemical, small-molecule microarray, fluorescence 635/667 (AID 1087); settings: higher = more signal;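 further: score merges spot fluorescence at 667nm with spot signal to noise ratio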
# [11] = tested on: PRMT1 (protein arginine N-methyltransferase 1); test: small molecules binding arginine methyltransferase PRMT1 – biochemical, small-molecule microarray, 635 nm fluorescence, primary screen (AID 1088); settings: higher = more signal;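 further: binding of Prmt1 protein to compounds spotted on small-molecule microarray slides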
# [12] = growth effects on S. cerevisiae YJM789 – YJM789 clinical isolate, OD600, 24 h, basal, primary screen (AID 1089); settings: higher = more signal, called active from +8 up or from −8 down;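 further: growth of clinical yeast isolate S. cerevisiae YJM 789 seeded 1000 cells per well; test concentration not given here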
# [13] = S. pombe growth modifiers, basal conditions – strain 972, OD600, 24 h, no modulator, primary screen (AID 1090);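 further: basal condition with compound alone and no growth modifier present; test concentration not given here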; settings: S. pombe 972 growth, higher = more signal, called active from +8 up or from −8 down
# [14] = budding yeast growth modifiers under rapamycin – strain BY4716, OD600, 96 h, primary screen (AID 1091); further: test concentration not given here; settings: S. cerevisiae BY4716 + rapamycin, higher = more signal, called active from +8 up or from −8 down
# [15] = molecular target: Torsin-1A-interacting protein 2 (Homo sapiens) (UniProt Q8NFQ8); test: small molecules binding lysate-expressed LULL1 – cell lysate, human LULL1 lysate, 635/667 nm fluorescence, primary screen (AID 1092); settings: small-molecule microarray, hLULL1 lysate binding, 635 nm fluorescence; higher = more signal;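 further: probe is lysate of COS7 cells overexpressing human LULL1; score merges per-feature 667 nm fluorescence with signal-to-noise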
# [16] = optical density change of DRC41 E. coli – strain DRC41, OD650, 24 h, E. coli filamentation project, primary screen (AID 1093);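 further: MC1000 strain lacking acrAB efflux and sulA so SOS filamentation is blocked; test concentration not given here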; settings: E. coli DRC41 growth, higher = more signal, called active from +8 up or from −8 down
# [17] = probe aLefty2 binding to arrayed compounds – biochemical, biotinylated probe, 635/667 nm fluorescence, primary screen (AID 1094); settings: small-molecule microarray, higher = more signal;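 further: score merges spot fluorescence near 667 nm with spot signal-to-noise ratio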
# [18] = tested on: Noggin (protein binding on small-molecule microarray); test: small molecules binding Noggin protein – biochemical, 635/667 nm fluorescence, primary screen (AID 1095); settings: 635 nm fluorescence, higher = more signal;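 further: score merges 667 nm feature fluorescence with signal to noise over triplicate slides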
# [19] = molecular target: Neurogenic locus notch homolog protein 3 (Homo sapiens) (UniProt Q9UM47); test: small molecules binding NOTCH3 protein – biochemical, 635/667 nm fluorescence, primary screen (AID 1096); settings: small-molecule microarray, 635 nm fluorescence, higher = more signal
# [20] = probe aEGFR binding to arrayed compounds – biochemical, biotinylated probe, 635/667 nm fluorescence, primary screen (AID 1097); settings: small-molecule microarray, higher = more signal;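 further: probe is a biotinylated anti-EGFR antibody binding compounds printed on slides; score combines fluorescence near 667 nm and signal to noise of each spot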
# Pro-neuregulin-1, membrane-bound isoform (Homo sapiens), sequence (Q02297 whole entry, looked up, the tested form may be a part, canonical isoform): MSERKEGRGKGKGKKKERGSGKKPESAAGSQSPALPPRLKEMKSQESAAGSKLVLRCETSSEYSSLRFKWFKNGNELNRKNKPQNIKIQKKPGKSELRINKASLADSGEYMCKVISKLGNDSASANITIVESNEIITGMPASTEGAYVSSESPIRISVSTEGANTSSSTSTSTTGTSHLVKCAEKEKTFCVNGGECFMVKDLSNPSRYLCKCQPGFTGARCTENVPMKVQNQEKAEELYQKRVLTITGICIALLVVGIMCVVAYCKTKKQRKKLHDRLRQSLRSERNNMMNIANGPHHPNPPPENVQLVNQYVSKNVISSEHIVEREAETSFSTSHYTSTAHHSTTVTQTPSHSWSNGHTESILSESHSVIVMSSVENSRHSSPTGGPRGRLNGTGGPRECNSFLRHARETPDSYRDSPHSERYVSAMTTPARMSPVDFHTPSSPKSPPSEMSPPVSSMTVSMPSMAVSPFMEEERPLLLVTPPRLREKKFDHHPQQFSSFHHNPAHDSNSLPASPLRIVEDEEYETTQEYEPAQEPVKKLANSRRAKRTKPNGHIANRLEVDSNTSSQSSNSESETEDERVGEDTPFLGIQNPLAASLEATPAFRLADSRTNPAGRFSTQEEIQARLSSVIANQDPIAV
# Torsin-1A-interacting protein 2 (Homo sapiens), sequence (Q8NFQ8 whole entry, looked up): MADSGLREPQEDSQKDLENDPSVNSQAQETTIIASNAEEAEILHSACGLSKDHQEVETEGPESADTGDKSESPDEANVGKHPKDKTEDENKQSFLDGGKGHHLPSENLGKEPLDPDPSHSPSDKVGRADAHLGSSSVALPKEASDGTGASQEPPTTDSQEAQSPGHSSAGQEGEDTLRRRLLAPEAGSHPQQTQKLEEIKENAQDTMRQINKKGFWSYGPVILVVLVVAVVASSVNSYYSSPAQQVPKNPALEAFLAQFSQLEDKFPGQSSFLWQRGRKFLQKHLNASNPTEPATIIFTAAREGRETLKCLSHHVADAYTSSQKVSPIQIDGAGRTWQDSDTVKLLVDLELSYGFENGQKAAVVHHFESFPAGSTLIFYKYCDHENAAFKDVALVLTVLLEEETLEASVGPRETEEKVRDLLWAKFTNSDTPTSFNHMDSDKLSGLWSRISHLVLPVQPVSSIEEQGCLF
# Neurogenic locus notch homolog protein 2 (Homo sapiens), sequence (Q04721 whole entry, looked up, canonical isoform): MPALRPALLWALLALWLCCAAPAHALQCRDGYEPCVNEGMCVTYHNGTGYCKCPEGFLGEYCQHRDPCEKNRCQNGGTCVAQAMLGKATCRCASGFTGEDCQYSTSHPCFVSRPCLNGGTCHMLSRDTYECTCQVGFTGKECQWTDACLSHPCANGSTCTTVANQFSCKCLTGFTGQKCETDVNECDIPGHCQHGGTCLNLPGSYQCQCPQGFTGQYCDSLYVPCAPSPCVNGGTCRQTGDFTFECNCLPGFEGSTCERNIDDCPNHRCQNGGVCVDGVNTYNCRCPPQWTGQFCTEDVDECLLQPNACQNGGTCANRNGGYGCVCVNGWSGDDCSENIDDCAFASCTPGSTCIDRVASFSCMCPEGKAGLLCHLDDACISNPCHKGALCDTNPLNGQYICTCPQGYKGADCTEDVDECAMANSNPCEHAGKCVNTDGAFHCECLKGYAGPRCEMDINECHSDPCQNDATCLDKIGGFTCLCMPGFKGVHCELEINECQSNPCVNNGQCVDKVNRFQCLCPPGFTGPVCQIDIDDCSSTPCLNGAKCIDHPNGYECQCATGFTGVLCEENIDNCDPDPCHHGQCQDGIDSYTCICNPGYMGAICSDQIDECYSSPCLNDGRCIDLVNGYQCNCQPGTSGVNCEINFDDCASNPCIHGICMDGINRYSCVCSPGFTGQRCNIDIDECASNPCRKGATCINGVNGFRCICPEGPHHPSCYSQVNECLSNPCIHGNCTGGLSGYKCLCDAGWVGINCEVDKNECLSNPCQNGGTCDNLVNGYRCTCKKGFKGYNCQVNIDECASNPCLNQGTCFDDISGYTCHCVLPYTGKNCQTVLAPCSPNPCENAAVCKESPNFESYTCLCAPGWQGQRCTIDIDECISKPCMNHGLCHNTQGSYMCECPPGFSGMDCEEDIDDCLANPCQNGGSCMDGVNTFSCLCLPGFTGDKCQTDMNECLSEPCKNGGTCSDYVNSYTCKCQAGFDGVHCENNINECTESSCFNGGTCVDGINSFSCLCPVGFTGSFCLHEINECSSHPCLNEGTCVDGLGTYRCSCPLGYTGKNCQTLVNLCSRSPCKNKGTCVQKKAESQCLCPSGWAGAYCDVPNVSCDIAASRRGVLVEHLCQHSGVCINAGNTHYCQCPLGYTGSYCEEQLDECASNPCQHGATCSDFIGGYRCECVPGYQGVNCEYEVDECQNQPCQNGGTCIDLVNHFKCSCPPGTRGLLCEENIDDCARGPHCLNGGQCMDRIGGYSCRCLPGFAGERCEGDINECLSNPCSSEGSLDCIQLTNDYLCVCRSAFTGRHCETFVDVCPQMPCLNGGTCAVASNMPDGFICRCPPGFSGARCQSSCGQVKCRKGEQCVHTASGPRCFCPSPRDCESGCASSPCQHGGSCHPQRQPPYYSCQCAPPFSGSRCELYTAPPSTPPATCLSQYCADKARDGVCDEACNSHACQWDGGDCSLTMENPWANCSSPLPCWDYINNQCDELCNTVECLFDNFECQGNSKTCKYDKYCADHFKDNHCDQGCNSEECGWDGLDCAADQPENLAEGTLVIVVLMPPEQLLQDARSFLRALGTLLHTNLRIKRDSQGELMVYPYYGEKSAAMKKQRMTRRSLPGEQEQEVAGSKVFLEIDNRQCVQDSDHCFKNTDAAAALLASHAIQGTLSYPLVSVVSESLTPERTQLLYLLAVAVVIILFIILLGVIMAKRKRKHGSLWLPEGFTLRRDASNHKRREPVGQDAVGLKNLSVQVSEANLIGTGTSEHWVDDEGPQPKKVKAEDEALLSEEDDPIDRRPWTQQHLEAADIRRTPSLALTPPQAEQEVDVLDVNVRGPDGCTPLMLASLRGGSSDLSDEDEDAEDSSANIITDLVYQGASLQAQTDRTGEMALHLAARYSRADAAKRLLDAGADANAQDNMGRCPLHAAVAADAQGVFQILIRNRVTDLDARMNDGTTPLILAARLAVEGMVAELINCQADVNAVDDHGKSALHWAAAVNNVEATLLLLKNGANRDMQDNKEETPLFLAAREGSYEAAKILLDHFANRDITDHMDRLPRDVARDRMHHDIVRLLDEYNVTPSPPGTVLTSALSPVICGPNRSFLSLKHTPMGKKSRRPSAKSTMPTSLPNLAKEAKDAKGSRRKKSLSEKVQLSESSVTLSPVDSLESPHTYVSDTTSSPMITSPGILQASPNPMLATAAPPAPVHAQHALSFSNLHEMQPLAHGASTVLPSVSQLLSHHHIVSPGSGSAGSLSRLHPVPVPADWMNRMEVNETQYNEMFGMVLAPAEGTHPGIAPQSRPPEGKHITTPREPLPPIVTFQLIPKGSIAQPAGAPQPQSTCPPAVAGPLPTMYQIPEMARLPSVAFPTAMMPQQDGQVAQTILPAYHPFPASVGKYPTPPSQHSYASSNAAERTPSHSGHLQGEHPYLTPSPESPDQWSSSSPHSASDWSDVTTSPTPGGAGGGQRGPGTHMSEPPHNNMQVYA
SMILES,composite z-score [1],composite z-score [2],composite z-score [3],composite z-score [4],composite z-score [5],composite z-score [6],composite z-score [7],z-score [8],composite z-score [9],composite z-score [10],composite z-score [11],z-score [12],z-score [13],z-score [14],composite z-score [15],z-score [16],composite z-score [17],composite z-score [18],composite z-score [19],composite z-score [20]
NC(=O)[C@@H]1[C@H]2C(=O)O[C@H](c3ccccc3)[C@H](c3ccccc3)N2[C@H](c2ccc(O)cc2)[C@@]12C(=O)Nc1ccc(C#CC3(O)CCCCCC3)cc12,0.372,0.167,0.0075,0.244,0.0065,0.959,1.42,0.854 (inactive),-0.0686,-0.0645,0.454,0.505 (inactive),-0.133 (inactive),0.639 (inactive),2.14,-0.441 (inactive),-0.072,-0.6,-0.395,-0.178
O=C1OCCC/C=C\[C@H]2OC34C=CCN(CCN5CCOCC5)C(=O)[C@H]3N(CCCO)C(=O)[C@@H]4C12 (stereo not given in full),-0.0893,0.95,-0.168,-1.07,-0.793,1.47,0.993,0.562 (inactive),-0.209,-0.216,-0.622,-1.35 (inactive),-0.632 (inactive),-0.595 (inactive),3.54,-0.44 (inactive),-0.381,-0.813,-0.93,-0.199
COC(=O)[C@@]1(Cc2ccc(F)cc2)[C@H]2c3cc(C(=O)N4CCCC4)n(Cc4cc(C)n(C)n4)c3C[C@H]2CN1C(=O)c1ccccc1,1.08,0.276,0.188,0.741,1.63,2.3,1.19,0.23 (inactive),0.939,0.28,0.364,-0.408 (inactive),-0.292 (inactive),1.2 (inactive),3.75,0.234 (inactive),0.555,-0.678,0.769,0.209
CCCCCC1=C2CNC(CCC)(C(=O)OC)C=C2C(C)C1=O (stereo not given),0.327,0.0422,-0.0074,0.159,1.14,0.92,0.993,0.488 (inactive),0.21,1.96,-0.523,0.0131 (inactive),0.277 (inactive),0.573 (inactive),2.13,-0.48 (inactive),0.0943,-0.236,0.358,0.189
CC(C)(C)OC(=O)CC[C@@]12N=C(c3ccc(OCCCO)cc3)O[C@@H]1c1ccccc1N(CCS(=O)(=O)c1ccccc1)C2=O,0.742,0.066,-0.0174,-0.366,0.893,0.729,1.11,-2.9 (inactive),0.687,0.0302,1.07,-0.0877 (inactive),0.326 (inactive),0.0825 (inactive),2.48,1.68 (inactive),0.193,0.427,0.784,-0.0679
COCCn1c(C(=O)N2CCCC2)cc2c1C[C@H]1CN(C(=O)c3ccccc3)[C@@](Cc3ccc(F)cc3)(C(=O)OC)[C@@H]21,0.123,0.214,0.24,0.252,1.41,1.81,0.997,2.89 (inactive),0.77,0.0078,1.12,-0.339 (inactive),0.0582 (inactive),-0.0799 (inactive),3.84,-0.191 (inactive),0.166,0.126,0.583,0.0843
O=C1OCCC/C=C\[C@H]2OC34C=CCN(c5ccc6ccccc6c5)C(=O)[C@H]3N(CCCCCCO)C(=O)[C@@H]4C12 (stereo not given in full),0.221,-0.295,-0.0824,-0.648,-1.15,-0.177,1.25,-0.824 (inactive),-0.307,-0.0239,0.0502,-1.96 (inactive),-1.15 (inactive),-0.533 (inactive),0.132,1.1 (inactive),-0.25,-0.695,0.086,-0.0597
CCCC=C(CCC)[C@@H](NC(=O)Oc1ccc(F)cc1)c1ccc(C(=O)OC)cc1,0.415,0.175,0.0883,0.48,1.52,-0.454,0.482,-3.81 (inactive),0.794,-0.121,0.598,0.876 (inactive),1.99 (inactive),2.32 (inactive),3,-0.211 (inactive),0.212,-0.149,0.775,0.601
CC(=O)NCCCC[C@@H]1NC(=O)[C@@H]2C[C@H](C(=O)NCCCCN(C)C)[C@H](c3cccc(OCCO)c3)N2C1=O,0.123,0.537,-0.108,-0.107,-0.569,-0.283,1.12,3.26 (inactive),0.571,-0.236,0.558,-0.546 (inactive),0.595 (inactive),-0.789 (inactive),1.51,0.187 (inactive),-0.0124,-0.104,0.465,-0.127
C=C(CCCC)/C(=C/C[C@@H](OC(C)=O)c1ccccc1OCCO)c1cnc2ccccc2c1,0.0298,1.08,-0.0633,-0.036,0.13,0.967,0.95,-0.983 (inactive),0.0983,0.176,1.3,0.182 (inactive),-0.727 (inactive),0.0058 (inactive),1.1,0.468 (inactive),-0.0208,0.61,0.513,-0.0675
